Experimental findings from PubChem BioAssay AID778 (Sanford-Burnham Center for Chemical Genomics, 2007) are described below.

The structures appear in SMILES notation. Hit rate of the full screen: of about 96,000 compounds, about 20,000 (21%) were called active. These entries were drawn from the full list. A number with no mark means an inactive call.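 Rule for the calls: active = CYP2C19 inhibition above a set limit at 5 µM in the primary screen (cut at about 50% in these data); inactive = the rest.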

For this assay, the target named is Cytochrome P450 2C19 (Homo sapiens) (UniProt P33261). Nature of the assay: blockers of cytochrome P450 2C19 activity – biochemical, luminescence, ADME assay, primary screen (AID 778).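 Note: plate controls were negative control wells for no effect and 2.5 mM tranylcypromine positive control for full effect.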 The conditions noted are these: CYP2C19 Supersomes, luciferin-H EGE luminescence, 30 min; at 5 µM; hits give high values.
Cytochrome P450 2C19 (Homo sapiens), sequence (P33261 whole entry, looked up): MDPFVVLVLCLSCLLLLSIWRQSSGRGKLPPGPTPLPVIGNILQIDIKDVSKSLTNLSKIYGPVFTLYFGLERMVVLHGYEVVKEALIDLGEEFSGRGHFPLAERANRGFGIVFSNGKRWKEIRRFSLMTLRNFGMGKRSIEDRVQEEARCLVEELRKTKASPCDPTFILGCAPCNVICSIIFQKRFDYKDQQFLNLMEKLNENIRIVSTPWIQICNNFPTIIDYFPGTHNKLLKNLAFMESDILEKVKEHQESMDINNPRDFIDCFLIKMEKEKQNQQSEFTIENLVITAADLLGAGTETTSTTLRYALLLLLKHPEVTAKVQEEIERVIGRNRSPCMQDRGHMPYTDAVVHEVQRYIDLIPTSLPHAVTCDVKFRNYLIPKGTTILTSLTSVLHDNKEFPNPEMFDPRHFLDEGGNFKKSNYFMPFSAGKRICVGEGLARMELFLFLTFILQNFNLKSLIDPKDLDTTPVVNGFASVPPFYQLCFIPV
As for `COc1ccc(N2CCN(C(=O)CSc3nc4cc(OC)c(OC)cc4cc3C#N)CC2)cc1`, the inhibition was 37.5%.

Turning to `Cn1c(Cn2nnc3ccccc32)nnc1SCC(=O)c1ccccc1F`, the inhibition is 7.9%.

Turning to `Cc1ccc(-n2ncc3c(=O)[nH]cnc32)c(C)c1`, the inhibition is -3.8%.

Turning to `CCOc1cccc(/C(O)=C2/C(=O)C(=O)N(CCOC)C2c2ccncc2)c1` (configuration not stated), the inhibition is -18.2%.

For the compound `O=C(Cn1ccc([N+](=O)[O-])n1)NCc1cccs1`, the inhibition was 0.6%.

As to `COc1ccccc1NC(=O)c1ccc2nc(N3C(=O)CCC3=O)sc2c1`, the inhibition is 13.6%.

For `Cc1ccc(OCC(=O)Nc2ccc(-c3nc4ncccc4o3)cc2)cc1`, the inhibition was 3.2%.

Take `O=C(CCCC(=O)N(CC(=O)NC1CCCC1)Cc1ccccc1Cl)Nc1ccccn1`: the inhibition was 77.5% (active).

Consider `O=C(CCl)NNc1cccc(Cl)n1`, for which the inhibition is 6.7%.

For `CCN1C(=O)c2cccc3c(N)ccc1c23`, the inhibition was 23.7%.

As to `CC1=CC(=O)C=CC1(C)C(Cl)(Cl)Cl` (configuration not stated), the inhibition is 9.4%.

For the compound `CCn1c(=N)c(S(=O)(=O)c2ccc(F)cc2)cc2c(=O)n3ccccc3nc21`, the inhibition was 69.6% (active).

As to `c1ccc(-c2oc3ncnc(N4CCOCC4)c3c2-c2ccccc2)cc1`, the inhibition was 9.2%.

Take `CCC1CCCCN1CCCNC(=O)C1CCC(Cn2c(=O)[nH]c3ccccc3c2=O)CC1` (configuration not stated): the inhibition is 6%.

`CCOC(=O)c1c(C)nc(-c2ccccc2)nc1NC(=O)C(C)C`: the inhibition was 37.3%.

Take `Cn1c(N)c(C(=O)COC(=O)C23CC4CC(CC(C4)C2)C3)c(=O)n(C)c1=O`: the inhibition is 13.1%.

Turning to `CCN1CCN(C(=O)/C=C\C(=O)O)CC1`, the inhibition is -10.4%.

For `CCOCCn1c(C(C)C)nc2ccccc21`, the inhibition is 15.5%.

Turning to `CN1CCN(S(=O)(=O)c2ccc(N3CCN(S(=O)(=O)c4cccs4)CC3)nc2)CC1`, the inhibition is -25.5%.

With `O=C(Cn1cc(-c2nnnn2-c2ccc(Cl)cc2)c(=O)c2ccccc21)c1ccccc1`, the inhibition is -16.7%.

As to `O=C(NC1(C(F)(F)F)N=C2SCCN2C1=O)c1ccco1` (configuration not stated), the inhibition was -15.5%.

Take `O=C(CN1C(=O)CSc2ncccc21)N1CCOCC1`: the inhibition is 13%.

Take `O=C1CCC(C(=O)Nc2ccc(OC(F)F)cc2)N1` (configuration not stated): the inhibition is 0%.

`Cc1cc(=O)[nH]c(SCc2cccc(F)c2)n1`: the inhibition was 7%.

For the compound `Cc1ccc(C)c(NC(=O)c2ccc(OC(=O)c3ccco3)cc2)c1`, the inhibition was 4.9%.

As for `COc1cc(NS(=O)(=O)c2ccc(NC(C)=O)cc2)cc(OC)c1`, the inhibition is 98% (active).

Consider `COc1ccc(CCNC(=O)CSc2nnc(-c3cccc(F)c3)o2)cc1OC`, for which the inhibition is 95.8% (active).

On to `CCOC(=O)c1c(NC(=O)CSc2nnc(C)c(=O)[nH]2)sc2c1CCC2`, for which the inhibition was -11.3%.

`CCCOc1ccc(N2C(=O)CC(N(CCc3ccc(S(N)(=O)=O)cc3)C(C)=O)C2=O)cc1` (configuration not stated): the inhibition is -16.6%.

As for `Cc1noc(C)c1CSc1nc2cc(S(=O)(=O)N3CCOCC3)ccc2o1`, the inhibition is 63.9% (active).

For `O=C(Nc1ccccc1Cl)O/N=C(/c1ccccc1)c1ccccn1`, the inhibition was 21.3%.

On to `N#CCCN1CCN(S(=O)(=O)c2ccc(S(=O)(=O)NC3CC3)cc2)CC1`, for which the inhibition was -21.3%.

As to `O=C(c1ccc(O)cc1)c1ccc(C(=O)O)c(C(=O)O)c1`, the inhibition was -0.1%.

For the compound `Cc1nc(C)c(-c2csc(NCCc3ccccc3)n2)s1`, the inhibition is 39.4%.

For `O=C(CN1CCN(C(=O)c2cccc(F)c2)CC1)Nc1ccccc1F`, the inhibition is 42.8%.

Take `CC1=CC(C)(C)NC(=S)N1c1ccccc1`: the inhibition is 58.1% (active).

Take `COc1ccc(C(c2nnnn2Cc2cccs2)N2CCN(c3ccccc3)CC2)cc1OC` (configuration not stated): the inhibition is 69.8% (active).

With `O=C1CCC(=O)N1CCOP1(=O)COc2ccccc2OC1`, the inhibition is -14.7%.

Take `O=C(Nc1cccc(OCC(=O)N2CCOCC2)c1)C1CCCCC1`: the inhibition is -9.5%.

Turning to `C=CCn1c(COc2ccccc2)nnc1SCC(=O)NCC(=O)OCC`, the inhibition was -8.4%.

For `CCC(=NC1CC(C)(C)NC(C)(C)C1)C1=C(O)CC(C)(C)CC1=O`, the inhibition is 3.6%.

On to `CC(C)c1ccc(N2CC(C(=O)Nc3nccs3)CC2=O)cc1` (configuration not stated), for which the inhibition is 59.1% (active).

For the compound `CN(C)c1ccc(NC(=O)c2ccncc2)c2ccccc12`, the inhibition is 90.3% (active).

Turning to `Cc1onc(-c2ccccc2)c1C(=O)N1CCOCC1`, the inhibition is 1.4%.

Take `O=C(NCc1cccnc1)c1cn(-c2ccccc2)nc1-c1cccs1`: the inhibition is 89.6% (active).

`Cn1c(=O)[nH]c(=O)c2c1nc(CN(Cc1ccccc1)Cc1ccccc1)n2CCN1CCOCC1`: the inhibition was 14.9%.

Consider `c1ccc(-c2[nH]ncc2-c2nc3ccccc3[nH]2)cc1`, for which the inhibition is 31.2%.

Regarding `CC(C)C(C)NC(=O)COc1ncnc2ccccc12` (configuration not stated), the inhibition is 34.6%.

`CC(=O)Nc1nc(C)c(Cc2ccccc2)c(=O)[nH]1`: the inhibition is 6.3%.

For `CCc1nnc(NC(=O)c2ccc(S(=O)(=O)NC3CCCCC3)cc2)s1`, the inhibition was 14.5%.

`COc1cccc(OC)c1OCCN1CCN(C(=O)c2ccco2)CC1`: the inhibition was 21%.

With `O=C(O)C1C2C=CC(C2)C1C(=O)N1CCN(CCO)CC1` (configuration not stated), the inhibition was 1%.

Consider `COc1ccc(Cl)cc1C(=O)Nc1ccc(N(C)C(C)=O)cc1`, for which the inhibition was 25.6%.

With `O=C1CSC2=NCN(c3ccccc3)CN12`, the inhibition is 3.1%.

`CN(CC(=O)NC1CCCCC1)S(=O)(=O)c1ccc(Br)s1`: the inhibition is 11.4%.

With `COc1ccccc1Nc1ncc(C(C)=O)c(C)n1`, the inhibition was 1.3%.

Turning to `CC(=O)Cc1nsc(NC(=O)c2ccc(COc3ccc(C)cc3)o2)n1`, the inhibition is 22.2%.

Take `CN(C)c1ccc(NC(=S)N(CCc2ccccc2)C2CC(=O)N(c3c(Cl)cccc3Cl)C2=O)cc1` (configuration not stated): the inhibition is 13.4%.

For `CCOC(=O)/C=c1\s/c(=C\c2ccccc2OC)c(=O)n1CC(=O)N1CCOCC1`, the inhibition is -9.3%.

`COc1ccc(-n2ncc3c(N4CCc5ccccc54)ncnc32)cc1`: the inhibition is -2.2%.

For `CN(C)S(=O)(=O)c1ccc(N2CCCC2)c(C(=O)NCc2ccccc2)c1`, the inhibition is 62.4% (active).

Turning to `Cc1ccc(C(=O)NC2CC(C)(C)NC(C)(C)C2)c(C)c1`, the inhibition is -14.1%.

As to `Cc1ccc(S(=O)(=O)/N=C(\CN2CCOCC2)N2CCOCC2)cc1`, the inhibition is -1.3%.

In the case of `Cc1nc(NC(=O)CN(C)S(=O)(=O)c2ccc(Cl)cc2)sc1C`, the inhibition is 62.6% (active).

Turning to `Cn1c(=O)oc2cc(S(=O)(=O)N3CCC(C(=O)Nc4ccc(OC(F)(F)F)cc4)CC3)ccc21`, the inhibition was 30.4%.

As for `Cc1cccc(N2CCN(S(=O)(=O)c3ccc4[nH]c(=O)c(=O)[nH]c4c3)CC2C)c1` (configuration not stated), the inhibition is 19.7%.

For the compound `CCOC(=O)c1ccc(NC(=O)Cn2nnc(-c3ccc(C)cc3)n2)cc1`, the inhibition was 8.5%.

As for `Cc1ccc(NC(=O)c2ccc(CSc3ncnc4nc[nH]c34)cc2)c(C)c1`, the inhibition is 11.8%.

As to `CC1CCCCN1S(=O)(=O)c1ccc(C(=O)Nc2nnc(-c3cccs3)o2)cc1` (configuration not stated), the inhibition is 10.3%.

With `COc1ccc(S(=O)(=O)N2CCN(c3ncnc4c(-c5ccccc5)nsc34)CC2)cc1`, the inhibition is 38.2%.

In the case of `Cc1ccccc1-c1nc(CS(=O)(=O)CC(=O)N2CCc3ccccc3C2)c(C)o1`, the inhibition was 69.4% (active).

In the case of `CC(C)c1ccc(NC(=O)CCN2C(=O)c3ccc([N+](=O)[O-])cc3C2=O)cc1`, the inhibition is 8.5%.

As for `CCCc1cc(=O)[nH]c(SCC(=O)OCc2ccccc2)n1`, the inhibition is 55% (active).

On to `Cc1cccc(NC(=O)Nc2cccc(Oc3c(F)c(F)c(F)c(F)c3F)c2)c1`, for which the inhibition was 0.7%.

As for `Cc1c(C(=O)NCc2ccccc2)cnn1-c1ccccc1`, the inhibition was 11.5%.

`CC1Cc2ccccc2N1C(=O)CSc1nnc(-c2ccc(S(=O)(=O)N3CCCCC3)cc2)o1` (configuration not stated): the inhibition was 12.5%.

Regarding `COc1ccc(C)cc1NC(=O)CSc1nc(SC)ns1`, the inhibition is 35.5%.

For the compound `CCN(CC)c1ccc(NC(=O)c2ccc(Cl)nc2)cc1`, the inhibition is 7.7%.

Turning to `Cc1ccc(CC2CC(=O)N(c3ccc4c(c3)OCCO4)C2=O)cc1` (configuration not stated), the inhibition is 62.6% (active).

Consider `O=C(O)CCCC(=O)Nc1ccccc1-n1ccnc1`, for which the inhibition is -4.7%.

With `O=S1(=O)CC(NCc2ccccc2)C(Nc2ccc(Cl)cc2)C1` (configuration not stated), the inhibition is 46.7%.

Take `O=C1OC(NC(=O)c2ccccc2)C(N2CCOCC2)=C1Cl` (configuration not stated): the inhibition is 52.8% (active).

With `O=C(Nc1ccc(-n2ccnc2P(=O)(O)c2ccccc2)cc1)c1ccccc1Br`, the inhibition was 96.9% (active).

Regarding `O=C(NCc1ccco1)c1cnn2c(C(F)(F)F)cc(-c3ccco3)nc12`, the inhibition was 20.3%.

Consider `CS(=O)(=O)N1CCN(c2cccc(Cl)n2)CC1`, for which the inhibition is 46.3%.

With `CCOC(=O)C1CCCN(C(=O)c2ccc(CS(=O)(=O)c3ccc(Br)cc3)o2)C1` (configuration not stated), the inhibition is 34.7%.

As to `Cc1ccsc1C(C(=O)NC1CCCCC1)N(C(=O)Cc1cccs1)C1CC1` (configuration not stated), the inhibition is -2.9%.

`COc1ccc(C2C(C(=O)N3CCN(c4ccc(OC)cc4)CC3)c3ccccc3C(=O)N2C)cc1` (configuration not stated): the inhibition is 2.6%.

On to `Cc1cnc(NC(=O)CSc2c(Cl)cccc2Cl)s1`, for which the inhibition was -7.1%.

For the compound `O=C(CC1(O)C(=O)N(CN2CCOCC2)c2ccccc21)c1ccccc1` (configuration not stated), the inhibition was 12.7%.

For the compound `CCNC(=S)NNC(=O)Cc1ccccc1`, the inhibition was 18.2%.

For `Cc1ccc2[nH]c(=O)c(-c3nc4c(C)cccn4c3NCc3ccco3)cc2c1`, the inhibition is -0.9%.

Consider `O=C1C2(c3ccccc3)CN(CCCO)CC1(c1ccccc1)CN(CCCO)C2`, for which the inhibition is 6.9%.

With `O=C(Cn1c(=O)n(Cc2ccco2)c(=O)c2ccccc21)NCC1CCCO1` (configuration not stated), the inhibition is 7.3%.

`c1ccc(CSCCc2ccncc2)cc1`: the inhibition was 99.8% (active).

Consider `COc1ccc(CCNC(=O)c2cc3sccc3n2C)cc1OC`, for which the inhibition was 50.9% (active).

Take `Cn1nnnc1SCC(=O)Nc1ccccc1C(=O)NC1CC1`: the inhibition was -4.1%.

On to `CCOC(=O)Cc1csc(NC(NC(=O)OCC)(C(F)(F)F)C(F)(F)F)n1`, for which the inhibition is 13.5%.

Turning to `CC(Oc1ccc(Cl)cc1)C(=O)OCC(=O)Nc1ncc(Cl)cc1Cl` (configuration not stated), the inhibition is 24.2%.

As for `CCn1c2ccccc2c2cc(NC(=O)C/C(C)=N/NC(=O)c3ccccc3N)ccc21`, the inhibition was 54.7% (active).

On to `COc1ccc(NC(=O)c2cccc(NC(=O)c3ccco3)c2)c(OC)c1`, for which the inhibition was 15.1%.

On to `CCCCCOC(=O)c1ccc(N2C(=O)C3C4C=CC(C4)C3C2=O)cc1` (configuration not stated), for which the inhibition was -13.5%.

As to `O=S(=O)(Nc1ccc2nc(-c3ccco3)[nH]c2c1)c1ccccc1`, the inhibition is 92.4% (active).

Take `O=C(NC1CCCCC1)c1ccc2c(=O)n(CC3CCCO3)c(=O)[nH]c2c1` (configuration not stated): the inhibition is 0.4%.

For the compound `CCOP1(=O)C=C(C(C)(C)C)OC1c1ccc(F)cc1` (configuration not stated), the inhibition is 15.6%.

`CCOc1ccc(Cn2c(SCCCCC#N)nc3c2c(=O)n(C)c(=O)n3C)cc1OCC`: the inhibition was 20.4%.

Regarding `COC(=O)C1=C(C)OC(N)=C(C#N)C1c1cc(OC)ccc1OC` (configuration not stated), the inhibition was 53.3% (active).

For orientation: inhibition means the change of the read-out against control, counted positive when it falls.
